From PubChem BioAssay AID1159580 (chemical genetic matrix, 2015)
Values joined by “and” are separate entries in the source; they are usually repeats but may differ in a detail not shown here. Equal values may be shown once. The campaign covered roughly 5,500 compounds. About 2,000 (36%) were called active. About 18% were inconclusive and are not listed. Rule as the data show it: active = normalized growth mostly below about 0.91 (no sharp cut-off); inconclusive = no clear call, values can overlap the other calls; inactive = mostly above about 0.92. This is one part of the list.

Test: chemical genetic growth profiling, strain panel (AID 1159580);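 also: tested at 20 µM; growth read once vehicle control cultures reached saturation at 30 °C; 1 = growth at the plate median or of vehicle wells; lower values mean less growth of the strain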
Conditions: S. cerevisiae deletion strains, growth OD

Measured: normalized growth

Nc1ccc(S(=O)(=O)NC(=O)c2ccccc2)cc1
inactive: locus YAL013W, strain DEP1, stronger effect = lower value 1.01 | locus YAL021C, strain ccr4, stronger effect = lower value 0.985 | locus YAL026C, strain drs2, stronger effect = lower value 1 | locus YAL030W, strain snc1, stronger effect = lower value 1.01 | locus YBL061C, strain skt5, stronger effect = lower value 0.99 | locus YBR009C, strain hhf1, stronger effect = lower value 0.959 | locus YBR021W, strain FUR4, stronger effect = lower value 1.04 | locus YBR023C, strain chs3, stronger effect = lower value 0.995 | locus YBR171W, strain sec66, stronger effect = lower value 0.992 | locus YBR229C, strain ROT2, stronger effect = lower value 1.01 | locus YBR231C, strain swc5, stronger effect = lower value 0.992 | locus YBR279W, strain paf1, stronger effect = lower value 0.985 | locus YCL011C, strain gbp2, stronger effect = lower value 1 | locus YCL016C, strain dcc1, stronger effect = lower value 1.01 | locus YCL029C, strain bik1, stronger effect = lower value 1.02 | locus YCL061C, strain MRC1, stronger effect = lower value 0.979 | locus YCL069W, strain vba3, stronger effect = lower value 0.968 | locus YCR088W, strain abp1, stronger effect = lower value 0.978 | locus YDL005C, strain med2, stronger effect = lower value 0.992 | locus YDL035C, strain GPR1, stronger effect = lower value 1.01 | locus YDL040C, strain nat1, stronger effect = lower value 0.998 | locus YDL074C, strain BRE1, stronger effect = lower value 1.01 | locus YDL101C, strain DUN1, stronger effect = lower value 1.01 | locus YDL134C, strain PPH21, stronger effect = lower value 1.02 | locus YDL185W, strain tfp1, stronger effect = lower value 0.999 | locus YDL192W, strain arf1, stronger effect = lower value 1.02 | locus YDR001C, strain nth1, stronger effect = lower value 0.975 | locus YDR069C, strain doa4, stronger effect = lower value 0.973 | locus YDR101C, strain arx1, stronger effect = lower value 1.02 | locus YDR137W, strain rgp1, stronger effect = lower value 0.959 | locus YDR159W, strain sac3, stronger effect = lower value 0.948 | locus YDR162C, strain NBP2, stronger effect = lower value 1 | locus YDR195W, strain ref2 0.957 | locus YDR297W, strain sur2, stronger effect = lower value 0.997 | locus YDR318W, strain mcm21, stronger effect = lower value 1.03 | locus YDR334W, strain swr1, stronger effect = lower value 0.934 | locus YDR335W, strain msn5, stronger effect = lower value 0.985 | locus YDR388W, stronger effect = lower value 1.02 | locus YDR392W, strain spt3, stronger effect = lower value 1.01 | locus YDR502C, strain sam2, stronger effect = lower value 1.03 | locus YEL003W, strain gim4, stronger effect = lower value 0.99 | locus YEL037C, strain rad23, stronger effect = lower value 0.988 | locus YEL061C, strain CIN8 (second series), stronger effect = lower value 0.993 | locus YEL061C, strain CIN8, stronger effect = lower value 1.01 | locus YER015W, strain faa2, stronger effect = lower value 0.998 | locus YER016W, strain bim1, stronger effect = lower value 0.974 | locus YER110C, stronger effect = lower value 1.03 | locus YER111C, strain swi4, stronger effect = lower value 1.01 | locus YER155C, strain BEM2 (second series), stronger effect = lower value 1.02 | locus YER155C, strain BEM2, stronger effect = lower value 1.01 | locus YER167W, strain BCK2, stronger effect = lower value 1 | locus YFR010W, strain ubp6, stronger effect = lower value 0.951 | locus YGL078C, strain dbp3, stronger effect = lower value 1.02 | locus YGL086W, strain mad1, stronger effect = lower value 1.01 | locus YGL167C, strain pmr1, stronger effect = lower value 0.964 | locus YGL173C, strain kem1, stronger effect = lower value 0.986 | locus YGL227W, strain vid30, stronger effect = lower value 0.967 | locus YGL240W, strain doc1, stronger effect = lower value 0.998 | locus YGL248W, strain PDE1, stronger effect = lower value 1 | locus YGL253W, strain hxk2, stronger effect = lower value 0.989 | locus YGR135W, strain pre9, stronger effect = lower value 1.02 | locus YGR252W, strain gcn5, stronger effect = lower value 0.997 | locus YHR013C, strain ard1, stronger effect = lower value 0.98 | locus YHR027C, strain rpn1, stronger effect = lower value 0.993 | locus YHR030C, strain SLT2, stronger effect = lower value 1.01 and 0.995 | locus YHR079C, strain IRE1 (second series), stronger effect = lower value 1.01 | locus YHR079C, strain IRE1, stronger effect = lower value 0.98 | locus YHR094C, strain hxt1, stronger effect = lower value 1.01 | locus YHR129C, strain ARP1, stronger effect = lower value 0.996 | locus YHR142W, strain chs7, stronger effect = lower value 0.997 | locus YHR200W, strain rpn10, stronger effect = lower value 1.02 | locus YIL066C, strain RNR3, stronger effect = lower value 1.01 | locus YIL073C, strain SPO22, stronger effect = lower value 1.06 | locus YIL125W, strain kgd1, stronger effect = lower value 1.01 | locus YIR030C, strain dcg1, stronger effect = lower value 1.02 | locus YJL092W, strain hpr5, stronger effect = lower value 0.993 | locus YJL095W, strain BCK1 (second series), stronger effect = lower value 0.996 | locus YJL095W, strain BCK1, stronger effect = lower value 0.994 and 0.999 | locus YJL115W, strain asf1, stronger effect = lower value 0.999 | locus YJL129C, strain trk1, stronger effect = lower value 0.983 | locus YJL134W, strain LCB3, stronger effect = lower value 1.01 | locus YJL154C, strain vps35, stronger effect = lower value 0.99 | locus YJL164C, strain tpk1, stronger effect = lower value 0.979 | locus YJL166W, strain qcr8, stronger effect = lower value 0.983 | locus YJL168C, strain set2, stronger effect = lower value 1.01 | locus YJL187C, strain SWE1 (second series), stronger effect = lower value 1.01 | locus YJL187C, strain SWE1, stronger effect = lower value 0.992 | locus YJR043C, strain POL32, stronger effect = lower value 1.01
